# About 2,000 (36%) of roughly 5,500 compounds were called active. Roughly 18% stayed inconclusive and do not appear here. Some of the results follow. A number with no mark means an inactive call. Cut-off read from the data, not from the text of the source: active = normalized growth mostly below about 0.91 (no sharp cut-off); inconclusive = no clear call, values can overlap the other calls; inactive = mostly above about 0.92.
# Test: chemical genetic growth profiling, strain panel (AID 1159580);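 note: tested at 20 µM; growth read once vehicle control cultures reached saturation at 30 °C; 1 = growth at the plate median or of vehicle wells; lower values mean less growth of the strain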
# Conditions: growth OD
smiles,measurement,setting,value
CC1=NN(c2ccccc2)C(=O)C1,normalized growth,"S. cerevisiae deletion strains, locus YJR075W, strain HOC1, active compounds read low",0.979
same,normalized growth,"S. cerevisiae deletion strains, locus YKL009W, strain mrt4, active compounds read low",0.991
same,normalized growth,"S. cerevisiae deletion strains, locus YKL068W, active compounds read low",0.98
same,normalized growth,"S. cerevisiae deletion strains, locus YKL085W, strain MDH1 (second series), active compounds read low",0.963
same,normalized growth,"S. cerevisiae deletion strains, locus YKL085W, strain MDH1, active compounds read low",0.963
same,normalized growth,"S. cerevisiae deletion strains, locus YKL160W, strain elf1, active compounds read low",0.951
same,normalized growth,"S. cerevisiae deletion strains, locus YKL190W, strain CNB1, active compounds read low",0.994
same,normalized growth,"S. cerevisiae deletion strains, locus YKR001C, strain vps1, active compounds read low",0.961
same,normalized growth,"S. cerevisiae deletion strains, locus YKR026C, strain gcn3, active compounds read low",0.994
same,normalized growth,"S. cerevisiae deletion strains, locus YKR091W, strain srl3, active compounds read low",0.986
same,normalized growth,"S. cerevisiae deletion strains, locus YLL001W, strain dnm1, active compounds read low",0.951
same,normalized growth,"S. cerevisiae deletion strains, locus YLL026W, active compounds read low",0.984
same,normalized growth,"S. cerevisiae deletion strains, locus YLL041C, strain sdh2, active compounds read low",0.99
same,normalized growth,"S. cerevisiae deletion strains, locus YLR027C, strain aat2, active compounds read low",0.994
same,normalized growth,"S. cerevisiae deletion strains, locus YLR039C, strain RIC1, active compounds read low",0.782
same,normalized growth,"S. cerevisiae deletion strains, locus YLR058C, strain SHM2, active compounds read low",0.965
same,normalized growth,"S. cerevisiae deletion strains, locus YLR102C, strain apc9, active compounds read low",1
same,normalized growth,"S. cerevisiae deletion strains, locus YLR221C, strain rsa3, active compounds read low",0.961
same,normalized growth,"S. cerevisiae deletion strains, locus YLR258W, strain gsy2, active compounds read low",0.957
same,normalized growth,"S. cerevisiae deletion strains, locus YLR262C, strain YPT6 (second series), active compounds read low",0.915
same,normalized growth,"S. cerevisiae deletion strains, locus YLR262C, strain YPT6, active compounds read low",0.725
same,normalized growth,"S. cerevisiae deletion strains, locus YLR268W, strain sec22, active compounds read low",0.908
same,normalized growth,"S. cerevisiae deletion strains, locus YLR320W, strain mms22, active compounds read low",0.962
same,normalized growth,"S. cerevisiae deletion strains, locus YLR330W, strain CHS5, active compounds read low",0.988
same,normalized growth,"S. cerevisiae deletion strains, locus YLR342W, strain FKS1 (second series), active compounds read low",0.832
same,normalized growth,"S. cerevisiae deletion strains, locus YLR342W, strain FKS1, active compounds read low",0.987
same,normalized growth,"S. cerevisiae deletion strains, locus YLR357W, strain rsc2, active compounds read low",1
same,normalized growth,"S. cerevisiae deletion strains, locus YLR370C, strain arc18, active compounds read low",0.987
same,normalized growth,"S. cerevisiae deletion strains, locus YLR371W, strain rom2, active compounds read low",0.913
same,normalized growth,"S. cerevisiae deletion strains, locus YLR384C, strain iki3, active compounds read low",0.982
same,normalized growth,"S. cerevisiae deletion strains, locus YLR418C, strain cdc73, active compounds read low",0.78 (active)
same,normalized growth,"S. cerevisiae deletion strains, locus YML016C, strain PPZ1, active compounds read low",0.979
same,normalized growth,"S. cerevisiae deletion strains, locus YML032C, strain rad52, active compounds read low",0.922
same,normalized growth,"S. cerevisiae deletion strains, locus YML120C, strain ndi1, active compounds read low",0.974
same,normalized growth,"S. cerevisiae deletion strains, locus YML124C, strain tub3, active compounds read low",0.984
same,normalized growth,"S. cerevisiae deletion strains, locus YMR058W, strain fet3, active compounds read low",0.922
same,normalized growth,"S. cerevisiae deletion strains, locus YMR078C, strain ctf18, active compounds read low",0.969
same,normalized growth,"S. cerevisiae deletion strains, locus YMR125W, strain sto1, active compounds read low",0.998
same,normalized growth,"S. cerevisiae deletion strains, locus YMR129W, active compounds read low",0.996
same,normalized growth,"S. cerevisiae deletion strains, locus YMR205C, strain PFK2, active compounds read low",0.958
same,normalized growth,"S. cerevisiae deletion strains, locus YMR223W, strain ubp8, active compounds read low",0.925
same,normalized growth,"S. cerevisiae deletion strains, locus YMR231W, strain pep5, active compounds read low",0.984
same,normalized growth,"S. cerevisiae deletion strains, locus YMR263W, strain SAP30, active compounds read low",0.97
same,normalized growth,"S. cerevisiae deletion strains, locus YMR307W, strain GAS1, active compounds read low",0.7
same,normalized growth,"S. cerevisiae deletion strains, locus YNL067W, strain RPL9B, active compounds read low",0.992
same,normalized growth,"S. cerevisiae deletion strains, locus YNL071W, strain lat1, active compounds read low",0.922
same,normalized growth,"S. cerevisiae deletion strains, locus YNL128W, strain TEP1, active compounds read low",0.969
same,normalized growth,"S. cerevisiae deletion strains, locus YNL209W, strain ssb2, active compounds read low",0.993
same,normalized growth,"S. cerevisiae deletion strains, locus YNL233W, strain BNI4, active compounds read low",0.993
same,normalized growth,"S. cerevisiae deletion strains, locus YNL248C, strain rpa49, active compounds read low",0.973
same,normalized growth,"S. cerevisiae deletion strains, locus YNL250W, strain rad50, active compounds read low",0.957
same,normalized growth,"S. cerevisiae deletion strains, locus YNL271C, strain bni1, active compounds read low",0.925
same,normalized growth,"S. cerevisiae deletion strains, locus YNL298W, strain CLA4, active compounds read low",0.951
same,normalized growth,"S. cerevisiae deletion strains, locus YNL307C, strain MCK1, active compounds read low",0.796 (active)
same,normalized growth,"S. cerevisiae deletion strains, locus YNL322C, strain KRE1 (second series), active compounds read low",0.977
same,normalized growth,"S. cerevisiae deletion strains, locus YNL322C, strain KRE1, active compounds read low",0.985
same,normalized growth,"S. cerevisiae deletion strains, locus YNR049C, strain mso1, active compounds read low",0.992
same,normalized growth,"S. cerevisiae deletion strains, locus YNR052C, strain pop2, active compounds read low",0.942
same,normalized growth,"S. cerevisiae deletion strains, locus YOL006C, strain TOP1, active compounds read low",0.997
same,normalized growth,"S. cerevisiae deletion strains, locus YOL012C, strain htz1",0.753
same,normalized growth,"S. cerevisiae deletion strains, locus YOL147C, strain pex11, active compounds read low",0.979
same,normalized growth,"S. cerevisiae deletion strains, locus YOR001W, strain rrp6, active compounds read low",0.972
same,normalized growth,"S. cerevisiae deletion strains, locus YOR061W, strain CKA2, active compounds read low",0.98
same,normalized growth,"S. cerevisiae deletion strains, locus YOR069W, strain VPS5, active compounds read low",0.982
same,normalized growth,"S. cerevisiae deletion strains, locus YOR070C, strain gyp1, active compounds read low",0.995
same,normalized growth,"S. cerevisiae deletion strains, locus YOR080W, strain dia2, active compounds read low",0.97
same,normalized growth,"S. cerevisiae deletion strains, locus YOR083W, strain WHI5, active compounds read low",0.939
same,normalized growth,"S. cerevisiae deletion strains, locus YOR106W, strain vam3, active compounds read low",0.959
same,normalized growth,"S. cerevisiae deletion strains, locus YOR136W, strain idh2, active compounds read low",0.966
same,normalized growth,"S. cerevisiae deletion strains, locus YOR144C, strain elg1, active compounds read low",0.988
same,normalized growth,"S. cerevisiae deletion strains, locus YOR184W, strain ser1, active compounds read low",0.927
same,normalized growth,"S. cerevisiae deletion strains, locus YOR265W, strain rbl2, active compounds read low",0.988
same,normalized growth,"S. cerevisiae deletion strains, locus YOR270C, strain vph1, active compounds read low",1.03
same,normalized growth,"S. cerevisiae deletion strains, locus YOR290C, strain snf2, active compounds read low",0.938
same,normalized growth,"S. cerevisiae deletion strains, locus YOR316C, strain cot1, active compounds read low",0.984
same,normalized growth,"S. cerevisiae deletion strains, locus YPL051W, strain arl3, active compounds read low",0.954
same,normalized growth,"S. cerevisiae deletion strains, locus YPL078C, strain atp4, active compounds read low",0.971
same,normalized growth,"S. cerevisiae deletion strains, locus YPL106C, strain sse1, active compounds read low",1.01
same,normalized growth,"S. cerevisiae deletion strains, locus YPL240C, strain hsp82, active compounds read low",0.987
same,normalized growth,"S. cerevisiae deletion strains, locus YPL241C, strain CIN2, active compounds read low",0.986
same,normalized growth,"S. cerevisiae deletion strains, locus YPR119W, strain clb2, active compounds read low",0.987
same,normalized growth,"S. cerevisiae deletion strains, locus YPR141C, strain kar3, active compounds read low",0.947
same,normalized growth,"S. cerevisiae deletion strains, locus YPR163C, strain tif3, active compounds read low",0.968
same,normalized growth,"S. cerevisiae deletion strains, locus YPR167C, strain met16, active compounds read low",0.969
same,normalized growth,"S. cerevisiae deletion strains, strain wtn01, active compounds read low",0.928
same,normalized growth,"S. cerevisiae strains, strain wild type, active compounds read low",0.98

# Source: PubChem BioAssay AID1159580 (chemical genetic matrix, 2015)
